Active and inactive are the calls of the source. Unless noted, no rule for the calls is given here.
What was measured:
[1] = compound effects on lung adenocarcinoma cell viability – A549, calcein-AM fluorescence, 48 h, basal, profiling panel (AID 1162); conditions: higher = more signal; also: test concentration not given here
[2] = compound effects on differentiated 3T3-L1 adipocyte viability – cell-based, 3T3-L1 adipocytes, calcein-AM fluorescence, 48 h, basal, profiling panel (AID 1163); conditions: 3T3-L1 adipocytes viability, higher = more signal; also: test concentration not given here
[3] = compound effects on hepatocellular carcinoma cell viability – HepG2, calcein-AM fluorescence, 48 h, basal, profiling panel (AID 1164); conditions: higher = more signal; also: test concentration not given here
[4] = compound effects on multiple myeloma cell viability – MM1S, calcein-AM fluorescence, 48 h, basal, profiling panel (AID 1165); conditions: higher = more signal; also: test concentration not given here
[5] = calcein-AM signal in unstimulated myeloma cells – cell-based, calcein-AM fluorescence, 48 h, PK04 Diversity Set, profiling panel (AID 1166); conditions: RPMI8226 myeloma viability, higher = more signal;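 also: cells grown under basal conditions without added stimulus; test concentration not given here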
[6] = JC-1 mitochondrial signal, unstimulated HepG2 cells – cell-based, JC-1 fluorescence, 24 h, 100 nL compound, profiling panel (AID 1167); conditions: HepG2 mitochondrial potential, higher = more signal; also: test concentration not given here
[7] = JC-1 mitochondrial signal, unstimulated adipocytes – cell-based, JC-1 fluorescence, 3T3-L1 adipocytes, 24 h, 100 nL compound, profiling panel (AID 1168); conditions: JC-1 mitochondrial fluorescence, higher = more signal, called active from +8 up or from −8 down; also: test concentration not given here
[8] = JC-1 mitochondrial signal, unstimulated myeloma cells – cell-based, JC-1 fluorescence, RPMI8226, 24 h, 100 nL compound, profiling panel (AID 1169); conditions: JC-1 mitochondrial potential fluorescence, higher = more signal; also: test concentration not given here
[9] = JC-1 mitochondrial signal, unstimulated MM1S myeloma – cell-based, JC-1 fluorescence, 24 h, 100 nL compound, profiling panel (AID 1170); conditions: MM1S mitochondrial potential, higher = more signal; also: test concentration not given here
[10] = resazurin metabolic signal in A549 cells – cell-based, resazurin fluorescence, 24 h, PK04 Diversity Set, profiling panel (AID 1171); conditions: A549 viability, higher = more signal, called active from +8 up or from −8 down; also: test concentration not given here
[11] = resazurin metabolic signal in HepG2 cells – cell-based, resazurin fluorescence, 24 h, PK04 Diversity Set, profiling panel (AID 1172); conditions: HepG2 viability, higher = more signal; also: test concentration not given here
[12] = budding yeast growth changes without added modifier – OD600, strain BY4716, 24 h, basal condition, primary screen (AID 1173); conditions: S. cerevisiae BY4716 growth, OD600, 24 h; higher = more signal, called active from +8 up or from −8 down
[13] = viability profiling in MM1S myeloma cells – cell-based, resazurin fluorescence, basal, 24 h, PK04 Diversity Set, profiling panel (AID 1174); conditions: higher = more signal, called active from +8 up or from −8 down; also: test concentration not given here
[14] = target: Dihydroorotate dehydrogenase (quinone), mitochondrial (Plasmodium falciparum (isolate 3D7)) (UniProt Q08210); test: inhibition of P. falciparum DHODH – biochemical, C-terminal His tag, absorbance 600 nm, primary screen (AID 1175); conditions: PfDHODH enzyme, DCIP absorbance 600 nm; higher = more signal, called active from +8 up or from −8 down;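 also: recombinant parasite enzyme with a five histidine tag at its C terminus; test concentration not given here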
[15] = inhibition of PAO1 biofilm formation – strain PAO1, LB-PBS medium, absorbance 600 nm, primary screen (AID 1176); also: test concentration not given here; conditions: P. aeruginosa PAO1 growth/biofilm, A600, 12 h; higher = more signal
[16] = growth modulation of vineyard yeast isolate – strain RM11-1a, OD600, basal, 24 h, primary screen (AID 1177);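 also: cultures grown under basal conditions with no added stressor; test concentration not given here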; conditions: S. cerevisiae RM11-1a growth, OD600, 24 h; higher = more signal, called active from +8 up or from −8 down
[17] = growth of efflux-deficient E. coli DRC39 – strain DRC39, OD650, 24 h, E. coli filamentation inducers, primary screen (AID 1178);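 also: growth measured as culture turbidity by optical density at 650 nm; test concentration not given here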; conditions: E. coli DRC39 acrAB, higher = more signal, called active from +8 up or from −8 down
[18] = growth of efflux-deficient E. coli DRC39 – strain DRC39, OD650, 48 h, E. coli filamentation inducers, primary screen (AID 1179);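 also: screen aims at cell division blockers that make cells filament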; conditions: E. coli DRC39 delta-acrAB growth, higher = more signal, called active from +8 up or from −8 down
[19] = viability profiling in RPMI8226 myeloma cells – cell-based, resazurin fluorescence, basal, 24 h, PK04 Diversity Set, profiling panel (AID 1180); conditions: higher = more signal;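 also: RPMI8826 multiple myeloma cell line at 5000 cells per well; test concentration not given here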
[20] = target: E3 ubiquitin-protein ligase XIAP (Homo sapiens) (UniProt P98170); test: small molecules binding XIAP protein – biophysical, small-molecule microarray, fluorescence 635 nm, primary screen (AID 1181); conditions: higher = more signal;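 also: score merges 667 nm emission and signal to noise over triplicate slides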
Chain of E3 ubiquitin-protein ligase XIAP (Homo sapiens) (P98170 whole entry, looked up): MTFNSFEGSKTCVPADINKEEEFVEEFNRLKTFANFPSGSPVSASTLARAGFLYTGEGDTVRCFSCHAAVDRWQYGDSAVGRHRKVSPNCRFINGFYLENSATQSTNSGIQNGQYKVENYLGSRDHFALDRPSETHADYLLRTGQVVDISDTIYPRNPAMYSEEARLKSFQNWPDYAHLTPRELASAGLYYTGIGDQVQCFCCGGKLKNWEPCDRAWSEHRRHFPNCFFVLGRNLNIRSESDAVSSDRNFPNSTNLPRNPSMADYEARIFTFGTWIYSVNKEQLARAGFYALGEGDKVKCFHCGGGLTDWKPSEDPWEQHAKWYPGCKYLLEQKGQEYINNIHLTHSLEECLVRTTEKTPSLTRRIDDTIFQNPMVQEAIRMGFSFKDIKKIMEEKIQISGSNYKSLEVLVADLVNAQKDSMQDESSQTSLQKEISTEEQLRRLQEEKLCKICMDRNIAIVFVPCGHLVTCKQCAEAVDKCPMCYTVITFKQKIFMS

Chain of Dihydroorotate dehydrogenase (quinone), mitochondrial (Plasmodium falciparum (isolate 3D7)) (Q08210 whole entry, looked up): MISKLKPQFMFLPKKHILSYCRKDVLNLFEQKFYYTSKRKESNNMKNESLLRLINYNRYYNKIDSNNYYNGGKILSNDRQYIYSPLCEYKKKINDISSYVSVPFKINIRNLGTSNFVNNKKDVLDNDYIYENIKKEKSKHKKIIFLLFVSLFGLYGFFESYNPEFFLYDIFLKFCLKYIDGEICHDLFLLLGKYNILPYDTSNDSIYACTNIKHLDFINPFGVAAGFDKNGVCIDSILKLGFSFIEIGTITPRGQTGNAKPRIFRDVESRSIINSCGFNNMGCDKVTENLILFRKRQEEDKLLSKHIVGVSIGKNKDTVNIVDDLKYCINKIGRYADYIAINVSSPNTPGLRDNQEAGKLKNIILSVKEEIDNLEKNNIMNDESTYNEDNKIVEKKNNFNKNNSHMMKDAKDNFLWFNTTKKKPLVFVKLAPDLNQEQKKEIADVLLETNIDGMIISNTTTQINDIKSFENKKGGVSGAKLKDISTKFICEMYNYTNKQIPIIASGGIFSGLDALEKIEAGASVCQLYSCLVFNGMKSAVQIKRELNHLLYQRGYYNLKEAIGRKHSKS

| SMILES | z-score [1] | z-score [2] | z-score [3] | z-score [4] | z-score [5] | z-score [6] | z-score [7] | z-score [8] | z-score [9] | z-score [10] | z-score [11] | z-score [12] | z-score [13] | composite z-score [14] | z-score [15] | z-score [16] | z-score [17] | z-score [18] | z-score [19] | composite z-score [20] |
| --- | --- | --- | --- | --- | --- | --- | --- | --- | --- | --- | --- | --- | --- | --- | --- | --- | --- | --- | --- | --- |
| CN(C)C(=O)[C@]1(Cc2ccccc2N=[N+]=[N-])N=C(c2ccc(OCCCO)cc2)O[C@@H]1c1ccccc1CN=[N+]=[N-] | -0.409 | 1.01 | -0.386 | -2.39 | -3.03 | 0.38 | -0.286 (inactive) | -0.992 | -1.09 | 1.59 (inactive) | 2.37 | -1.93 (inactive) | -1.13 (inactive) | -0.106 (inactive) | -0.165 (inactive) | -0.495 (inactive) | 0.804 (inactive) | 0.7 (inactive) | -0.997 | 0.152 |
| COC(=O)[C@@]1(Cc2ccc(OC)cc2)[C@H]2c3cc(C(=O)N4CCCC4)n(Cc4ccc(C)o4)c3C[C@H]2CN1C(=O)c1ccccc1 | -3.86 | -3.17 | -5.75 | -3.31 | -4.69 | -4.45 | 3.65 (inactive) | -0.815 | -2.9 | -7.08 (inactive) | -6.47 | -8.36 (active) | -9.97 (active) | -1.53 (inactive) | 0.411 (inactive) | -1.57 (inactive) | 0.0254 (inactive) | -0.726 (inactive) | -7.27 | 0.402 |
| C=C(CCCC)/C(=C/C[C@H](OC(=O)c1ccncc1)c1ccc(CO)o1)c1cc(C(=O)OC)ccc1OC | -0.705 | -0.0954 | -0.677 | -3.18 | -1.04 | -0.132 | -0.991 (inactive) | -0.375 | -0.207 | -0.401 (inactive) | -0.673 | -0.756 (inactive) | -2.13 (inactive) | -3.99 (inactive) | 0.898 (inactive) | -0.145 (inactive) | -0.861 (inactive) | -0.528 (inactive) | -0.963 | 0.0537 |
| NC(=O)NCC#Cc1ccc2c(c1)[C@]1(C(=O)N2)[C@H](c2ccc(O)cc2)N2[C@H](c3ccccc3)[C@H](c3ccccc3)OC(=O)[C@H]2[C@@H]1C(N)=O | 0.233 | -1.07 | 0.705 | 0.669 | 1.23 | -0.538 | -0.06 (inactive) | -0.371 | -0.691 | -1.08 (inactive) | -0.49 | -0.297 (inactive) | -0.226 (inactive) | -0.552 (inactive) | 0.185 (inactive) | 0.603 (inactive) | 0.968 (inactive) | 0.936 (inactive) | -0.11 | 0.074 |
| CC(C)C(CO)N1C(=O)[C@@H]2[C@H]3C(=O)OCC=C[C@H]3OC23C=CCN(Cn2nnc4ccccc42)C(=O)[C@@H]13 (stereo not given in full) | -0.746 | -0.191 | -0.751 | 0.48 | -0.653 | -0.578 | -0.373 (inactive) | 0.432 | 0.281 | -0.274 (inactive) | 0.288 | 0.959 (inactive) | -0.281 (inactive) | 0.237 (inactive) | 0.894 (inactive) | 0.68 (inactive) | -0.497 (inactive) | -0.708 (inactive) | -0.0558 | 0.175 |

— PubChem BioAssay
